Records with an inconclusive call do not appear. The source made the active and inactive calls. Unless noted, calls follow the shape of the dose curve; as a rule, active = well fitted curve in the direction sought with a large enough effect in the repeat runs; inconclusive = weak or mixed curves; inactive = no such curve, though single readings can be large; an effect the other way counts as inactive or inconclusive.
Columns and labels:
[1] = qHTS assay to identify small molecule agonists of the peroxisome proliferator-activated receptor delta (PPARd) signaling pathway - cell viability counter screen (AID 743211); details: PPARd-bla HEK293H viability, CellTiter-Glo luminescence, 17 h; series mostly up to 62.6 µM; also: nearly all actives have a fitted effect of over 55% in size; also: potency is read from the fitted curve at half-maximal effect
Procedure, shortened: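 Counter screen for cytotoxicity run in parallel with the PPARd reporter screen. Beta-lactamase reporter HEK293H cells exposed to compounds 17 h; ATP-based CellTiter-Glo luminescence quantified viability.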

[2] = qHTS assay to identify small molecule antagonists of the peroxisome proliferator-activated receptor delta (PPARd) signaling pathway - cell viability counter screen (AID 743213); details: PPARd-bla HEK293H viability, CellTiter-Glo luminescence, 17 h; series mostly up to 62 µM; also: nearly all actives have a fitted effect of over 50% in size; also: potency is read from the fitted curve at half-maximal effect
Procedure, shortened: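 In this counter screen, HEK293H cells carrying a UAS-beta-lactamase reporter are co-treated with test compounds and 300 nM L165041 (final) for 17 h at 37 C; cell viability is quantified by CellTiter-Glo luminescence.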

[3] = qHTS assay to identify small molecule agonists of the farnesoid-X-receptor (FXR) signaling pathway - cell viability counter screen (AID 743218); details: FXR-bla HEK293T viability, CellTiter-Glo luminescence, 16 h; series mostly up to 62.6 µM; also: nearly all actives have a fitted effect of over 45% in size; also: potency is read from the fitted curve at half-maximal effect
Procedure, shortened: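 Cytotoxicity counter-screen run in parallel, same wells: FXR-UAS-bla HEK 293T cells dosed 16 h at 37 C, viability read by CellTiter-Glo luminescence after 30 min at room temperature.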

[4] = qHTS assay to identify small molecule antagonists of the farnesoid-X-receptor (FXR) signaling pathway - cell viability counter screen (AID 743221; active = well fitted cell-killing curve with a large enough effect in the repeat runs, not every such curve was filed as active; also: nearly all actives have a fitted effect of over 50% in size; also: potency is read from the fitted curve at half-maximal effect); details: FXR-bla HEK293T viability, CellTiter-Glo luminescence, 16 h; series mostly up to 62.6 µM
Procedure, shortened: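 Multiplexed counter screen: viability of FXR-bla HEK 293T cells under agonist stimulation by chenodeoxycholic acid (50 uM, final) and test compound for 16 h at 37 C, measured by CellTiter-Glo luminescence in the reporter wells.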

[5] = molecular target: Vitamin D3 receptor (Homo sapiens) (UniProt P11473); assay: qHTS assay to identify small molecule agonists of the vitamin D receptor (VDR) signaling pathway (AID 743222; calls by dose curve); details: HEK293T VDR-UAS-bla, beta-lactamase FRET ratio, 16 h; series mostly up to 63.5 µM
Sequence of Vitamin D3 receptor (Homo sapiens) (P11473 whole entry, looked up): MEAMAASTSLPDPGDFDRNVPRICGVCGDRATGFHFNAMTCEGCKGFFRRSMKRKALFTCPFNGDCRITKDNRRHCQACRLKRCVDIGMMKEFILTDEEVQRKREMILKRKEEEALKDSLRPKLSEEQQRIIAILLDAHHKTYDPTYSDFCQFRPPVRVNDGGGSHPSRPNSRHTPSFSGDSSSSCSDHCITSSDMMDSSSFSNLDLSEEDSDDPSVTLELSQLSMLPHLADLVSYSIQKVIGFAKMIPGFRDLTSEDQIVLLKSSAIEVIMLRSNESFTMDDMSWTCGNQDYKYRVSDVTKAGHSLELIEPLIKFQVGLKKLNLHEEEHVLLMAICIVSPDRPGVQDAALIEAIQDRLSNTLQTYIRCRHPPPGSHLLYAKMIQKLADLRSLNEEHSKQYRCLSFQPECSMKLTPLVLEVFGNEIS
Procedure, shortened: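 Quantitative HTS agonist-mode screen: compounds in DMSO were pin-transferred onto VDR-bla cells and incubated 16 h at 37C, 5% CO2. Reporter activity was detected with LiveBLAzer B/G FRET substrate after 2 h at room temperature.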

[6] = molecular target: Vitamin D3 receptor (Homo sapiens) (UniProt P11473); assay: qHTS assay to identify small molecule antagonists of the vitamin D receptor (VDR) signaling pathway (AID 743223; active = well fitted inhibition curve with a large enough effect in the signal ratio in the repeat runs, not every such curve was filed as active; the % refers to the signal ratio); details: VDR-UAS-bla HEK293T, beta-lactamase FRET ratio, 16 h; series mostly up to 61 µM
Procedure, shortened: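 Cells carrying a VDR-driven beta-lactamase reporter (VDR-bla) were co-treated with compound and 3 nM final 1alpha,25-dihydroxyvitamin D3 for 16 h at 37C; reporter activity was measured as FRET substrate fluorescence after 2 h at room temperature.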

[7] = molecular target: Bile acid receptor (Homo sapiens) (UniProt Q96RI1); assay: qHTS assay to identify small molecule antagonists of the farnesoid-X-receptor (FXR) signaling pathway (AID 743217; active = well fitted inhibition curve with a large enough effect in the signal ratio in the repeat runs, not every such curve was filed as active; the % refers to the signal ratio; also: potency is read from the fitted curve at half-maximal effect); details: HEK293T FXR-UAS-bla, beta-lactamase ratio, CDCA-stimulated, 16 h; series mostly up to 62.6 µM
Sequence of Bile acid receptor (Homo sapiens) (Q96RI1 whole entry, looked up): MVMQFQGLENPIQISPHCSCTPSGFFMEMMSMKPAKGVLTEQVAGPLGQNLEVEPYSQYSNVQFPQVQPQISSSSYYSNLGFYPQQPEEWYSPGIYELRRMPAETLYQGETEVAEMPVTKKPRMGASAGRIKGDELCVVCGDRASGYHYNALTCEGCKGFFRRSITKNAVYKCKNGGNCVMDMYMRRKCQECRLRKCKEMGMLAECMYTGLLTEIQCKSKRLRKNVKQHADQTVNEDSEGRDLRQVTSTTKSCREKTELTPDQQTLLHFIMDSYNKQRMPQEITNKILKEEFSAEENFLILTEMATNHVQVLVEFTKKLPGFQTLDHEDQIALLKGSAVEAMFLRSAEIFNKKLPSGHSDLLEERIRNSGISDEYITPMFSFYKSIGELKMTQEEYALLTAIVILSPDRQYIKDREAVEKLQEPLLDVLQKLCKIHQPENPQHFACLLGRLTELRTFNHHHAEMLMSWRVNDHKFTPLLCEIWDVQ
Procedure, shortened: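 Antagonist mode against 50 uM (final) chenodeoxycholic acid stimulation in FXR-bla HEK 293T cells, 16 h at 37 °C. Inhibition detected as reduced beta-lactamase activity via LiveBLAzer B/G FRET fluorescence after 2 h at room temperature.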

[8] = molecular target: Peroxisome proliferator-activated receptor delta (Homo sapiens) (UniProt Q03181); assay: qHTS assay to identify small molecule antagonists of the peroxisome proliferator-activated receptor delta (PPARd) signaling pathway (AID 743215; active = well fitted inhibition curve with a large enough effect in the signal ratio in the repeat runs, not every such curve was filed as active; the % refers to the signal ratio;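 also: cells stimulated with agonist L165041 at 300 nM final during compound exposure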); details: HEK293H PPARd-UAS-bla, beta-lactamase FRET ratio, antagonist, 17 h; series mostly up to 62 µM
Sequence of Peroxisome proliferator-activated receptor delta (Homo sapiens) (Q03181 whole entry, looked up): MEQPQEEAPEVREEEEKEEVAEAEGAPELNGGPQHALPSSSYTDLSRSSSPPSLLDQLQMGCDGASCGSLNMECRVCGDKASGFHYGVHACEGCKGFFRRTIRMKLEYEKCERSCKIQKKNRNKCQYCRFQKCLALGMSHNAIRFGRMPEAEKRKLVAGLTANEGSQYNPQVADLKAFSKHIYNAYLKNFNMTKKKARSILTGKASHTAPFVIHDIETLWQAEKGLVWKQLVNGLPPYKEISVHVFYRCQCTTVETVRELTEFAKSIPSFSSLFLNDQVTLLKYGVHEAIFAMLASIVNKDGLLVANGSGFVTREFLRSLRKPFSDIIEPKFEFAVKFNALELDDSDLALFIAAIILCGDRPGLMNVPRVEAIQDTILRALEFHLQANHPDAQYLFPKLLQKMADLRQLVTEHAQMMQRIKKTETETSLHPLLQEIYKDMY
Procedure, shortened: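 Inhibition of L165041-driven (300 nM final) PPARd signaling is scored in HEK293H UAS-bla cells. Exposure lasts 17 h at 37 C; beta-lactamase activity is then read by FRET substrate fluorescence after 2 h at room temperature.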

[9] = molecular target: Bile acid receptor (Homo sapiens) (UniProt Q96RI1); assay: qHTS assay to identify small molecule agonists of the farnesoid-X-receptor (FXR) signaling pathway (AID 743220; active = well fitted activation curve with a large enough effect in the signal ratio in the repeat runs, not every such curve was filed as active; the % refers to the signal ratio); details: HEK293T FXR-UAS-bla, beta-lactamase FRET ratio, 16 h; series mostly up to 62.6 µM
Procedure, shortened: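 Beta-lactamase reporter under UAS control in GeneBLAzer FXR HEK 293T cells (5000/well) measured with LiveBLAzer FRET substrate after 2 h at room temperature. Compound exposure lasted 16 h at 37C.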

[10] = molecular target: Peroxisome proliferator-activated receptor delta (Homo sapiens) (UniProt Q03181); assay: qHTS assay to identify small molecule agonists of the peroxisome proliferator-activated receptor delta (PPARd) signaling pathway (AID 743212; calls by dose curve; also: potency is read from the fitted curve at half-maximal effect); details: HEK293H PPARd-UAS-bla, beta-lactamase FRET ratio, 17 h; series mostly up to 62.6 µM
Procedure, shortened: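 GeneBLAzer PPARd UAS-bla HEK293H cells (beta-lactamase reporter under UAS control), plated and rested 5 h at 37 C, then exposed to compounds in DMSO at 37 C; LiveBLAzer B/G FRET substrate added, 2 h room temperature, fluorescence read.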

Measured: Potency

OC1(c2ccccc2)CCNCC1
inactive: [1] | [2] | [3] | [4] | [5] | [6]

CCCCCCCCCCCCCCN(CCO)CCO
active: [1] 43.6 µM | [2] 49 µM | [7] 49 µM
inactive: [5]

c1ccc(C[n+]2cccc3ccccc32)cc1
not listed: [6] | [10]
inactive: all other assays above

CCCCCCNC(=O)n1cc(F)c(=O)[nH]c1=O
inactive: [1] | [10] | [8] | [4] | [5] | [6]

CC(C)(C)CC(=O)OCC(=O)[C@@]1(O)CC[C@H]2[C@@H]3CCC4=CC(=O)C=C[C@]4(C)[C@H]3[C@@H](O)C[C@@]21C
inactive: [1] | [2] | [3] | [4] | [5]

CCOC(C)=O
inactive: [1] | [10] | [8] | [4] | [5] | [6]

CC1(C)[C@H](C(=O)O)N2C(=O)C[C@H]2S1(=O)=O
inactive: [1] | [2] | [3] | [9] | [4] | [5]

O=C(/C=C/c1ccc(O)c(O)c1)O[C@@H]1C[C@@](OC(=O)/C=C/c2ccc(O)c(O)c2)(C(=O)O)C[C@@H](O)[C@@H]1O
not listed: [7] | [9] | [10]
inactive: all other assays above

CCCCOc1ccc(OCCCN2CCOCC2)cc1
inactive: [1] | [2] | [7] | [9] | [4] | [5]

O=C(OCC(O)CO)c1ccccc1Nc1ccnc2cc(Cl)ccc12 (stereo not given)
active: [1] 33.5 µM | [2] 26.6 µM

Cc1ccc(OC(=O)c2ccccc2O)cc1
inactive: [1] | [10] | [8] | [4] | [5] | [6]

O=C(Cn1ccnc1[N+](=O)[O-])NCCO
not listed: [10]
inactive: all other assays above

CC(=O)c1cc2ccccc2s1
inactive: [1] | [10] | [7] | [9] | [4] | [6]

CC(=O)OCC(=O)NCCCOc1cccc(CN2CCCCC2)c1
not listed: [2] | [3] | [8]
inactive: all other assays above

O=C1CCCCCCCCCCOCCCCO1
inactive: [1] | [10] | [8] | [4] | [5] | [6]

Cc1cc2c(OCC(CNC(C)(C)C)OC(=O)c3ccccc3)cccc2[nH]1 (stereo not given)
not listed: [7] | [9] | [10]
inactive: all other assays above

Cc1c(C)c2c(c(C)c1OC(=O)CCC(=O)OCCO)CC[C@@](C)(CCC[C@H](C)CCC[C@H](C)CCCC(C)C)O2
active: [1] 33.5 µM
inactive: [10] | [9]

O=C(O)CCc1nc(-c2ccccc2)c(-c2ccccc2)o1
inactive: [1] | [2] | [8] | [3] | [4] | [5]

NC1[C@H]2CN(c3nc4c(cc3F)c(=O)c(C(=O)O)cn4-c3ccc(F)cc3F)C[C@@H]12 (stereo not given in full)
active: [10] 29.8 µM
inactive: [1] | [4]

CCOC(=O)C1=C(C)NC(C)=C(C(=O)OC)C1c1cccc(Cl)c1Cl (stereo not given)
inactive: [1] | [2] | [8] | [7] | [3] | [4]

CC1(C)[C@@H](OC(=O)CCC(=O)O)CC[C@]2(C)[C@H]3C(=O)C=C4[C@@H]5C[C@@](C)(C(=O)O)CC[C@]5(C)CC[C@@]4(C)[C@]3(C)CC[C@@H]12
inactive: [1] | [2] | [3] | [4]

O=[N+]([O-])c1ccc(Nc2ccc(Nc3ccccc3)c(S(=O)(=O)O)c2)c([N+](=O)[O-])c1
inactive: [1] | [10] | [3] | [4] | [5]

Cc1ccc(Cl)c(Nc2ccccc2C(=O)O)c1Cl
inactive: [1] | [2] | [7] | [3] | [9] | [4]

CC(=O)NC1(c2cccc(F)c2)CCN(CC[C@@]2(c3ccc(Cl)c(Cl)c3)CN(c3ccccc3)C(=O)CO2)CC1
active: [1] 13.8 µM | [2] 21.9 µM | [3] 15.5 µM | [4] 24.6 µM
inactive: [9] | [5]

CN1CCCC(CC2c3ccccc3Sc3ccccc32)C1 (stereo not given)
active: [1] 29.8 µM | [2] 26.6 µM | [3] 13.3 µM
inactive: [9]

C=C1CCC2CC1C2(C)C (stereo not given)
inactive: [1] | [10] | [3] | [4] | [5] | [6]

c1cc(N(CC2CO2)CC2CO2)ccc1Cc1ccc(N(CC2CO2)CC2CO2)cc1 (stereo not given)
inactive: [1] | [2] | [3] | [4]

OC(CCN1CCCC1)(c1ccccc1)C1CCCCC1 (stereo not given)
inactive: [1] | [2] | [3] | [4] | [5] | [6]

C/C=C/C=C/C=O
inactive: [1] | [10] | [4] | [5]

OCCN1CCN(CCCN2c3ccccc3Sc3ccc(Cl)cc32)CC1
inactive: [10] | [9]
active: [1] 29.8 µM | [3] 26.6 µM | [4] 26.6 µM

C[C@@H](CN(C)C)CN1c2ccccc2Sc2ccccc21
active: [1] 23.7 µM | [2] 26.6 µM
inactive: [8] | [9] | [5]

CNC(=O)c1cnn(-c2nc(N)c3ncn([C@@H]4O[C@H](CO)[C@@H](O)[C@H]4O)c3n2)c1
inactive: [1] | [2] | [3] | [4] | [5]

C[C@]1(Cn2ccnn2)[C@H](C(=O)O)N2C(=O)C[C@H]2S1(=O)=O
inactive: [1] | [2] | [3] | [9] | [5]

COC(=O)[C@H]1[C@H]2C[C@@H]3c4[nH]c5cc(OC)ccc5c4CCN3C[C@H]2C[C@@H](OC(=O)/C=C/c2ccc(O)c(OC)c2)[C@@H]1OC
inactive: [9]
active: [1] 8.41 µM | [2] 10.6 µM | [3] 8.41 µM | [4] 18.8 µM

Source: PubChem BioAssay (Tox21)
